Laboratory results as given in PubChem BioAssay (NCATS).
Records with an inconclusive call do not appear. Where a call stands in place of a potency, no number is given. Values without a mark were called inactive. Active and inactive are the calls of the source. The call rests on the fitted dose curve; in most records, active means well fitted cell-killing curve with a large enough effect; inconclusive means small, poorly fitted or top-dose-only effect, or effect the other way; inactive means flat fitted curve, though single readings scatter.

What was measured:
Test in all cases: Primary qHTS to identify gynecologic anti-cancer compounds using libraries of approved drugs and bioactive compounds (AID 1345084); further: nearly all actives have a fitted effect of over 55% in size
C33A = details: Gynecologic cancer cell panel viability, ATPlite luminescence, 48 h; series mostly up to 57.5 µM
Summary of the method: (§1)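 ATP-based viability (ATPlite), 1,000 cells/well, 16 h pre-incubation, 48 h compound at 37 C, 5% CO2, 15 min RT before read.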

CAOV3 = details: Gynecologic cancer cell panel viability, ATPlite luminescence, 48 h; series mostly up to 57.5 µM
Summary of the method: as §1

CASKI = details: Gynecologic cancer cell panel viability, ATPlite luminescence, 48 h; series mostly up to 57.5 µM
Summary of the method: as §1

Es-2 = details: Gynecologic cancer cell panel viability, ATPlite luminescence, 48 h; series mostly up to 57.5 µM
Summary of the method: as §1

HeLa = details: Gynecologic cancer cell panel viability, ATPlite luminescence, 48 h; series mostly up to 57.5 µM
Summary of the method: as §1

JEG-3 = details: Gynecologic cancer cell panel viability, ATPlite luminescence, 48 h; series mostly up to 57.5 µM
Summary of the method: as §1

OV90 = details: Gynecologic cancer cell panel viability, ATPlite luminescence, 48 h; series mostly up to 57.5 µM
Summary of the method: as §1

SKOV3 = details: Gynecologic cancer cell panel viability, ATPlite luminescence, 48 h; series mostly up to 57.5 µM
Summary of the method: as §1

Tov-21-G = details: Gynecologic cancer cell panel viability, ATPlite luminescence, 48 h; series mostly up to 57.5 µM
Summary of the method: as §1

Tov112D = details: Gynecologic cancer cell panel viability, ATPlite luminescence, 48 h; series mostly up to 57.5 µM
Summary of the method: as §1

Hek293T = details: Gynecologic cancer cell panel viability, ATPlite luminescence, 48 h, control line for the selectivity index; series mostly up to 57.5 µM
Summary of the method: as §1

PA-1 = details: Gynecologic cancer cell panel viability, ATPlite luminescence, 48 h; series mostly up to 57.5 µM
Summary of the method: as §1
Potency means the concentration at half of the fitted maximal effect.

CC(=O)C1(C)CCC2C3C=C(C)C4=CC(=O)CCC4(C)C3CCC21C (stereo not given)
Potency (C33A): inactive | Potency (CAOV3): inactive | Potency (CASKI): inactive | Potency (Es-2): inactive | Potency (HeLa): 14.1 µM (active) | Potency (JEG-3): inactive | Potency (OV90): inactive | Potency (SKOV3): inactive | Potency (Tov-21-G): inactive | Potency (Tov112D): inactive

CC1=C(c2ccc(NC(=O)c3c(F)cccc3F)cc2)CN(c2nccs2)CC1
Potency (C33A): inactive | Potency (CAOV3): inactive | Potency (CASKI): inactive | Potency (Es-2): inactive | Potency (HeLa): inactive | Potency (Hek293T): inactive | Potency (PA-1): inactive | Potency (SKOV3): inactive | Potency (Tov-21-G): inactive | Potency (Tov112D): inactive

CN(C)C(=O)Nc1cccc(-c2ccc(N(C)C)cc2)c1
Potency (C33A): inactive | Potency (CAOV3): inactive | Potency (CASKI): inactive | Potency (Es-2): inactive | Potency (HeLa): inactive | Potency (JEG-3): inactive | Potency (OV90): inactive | Potency (PA-1): inactive | Potency (Tov-21-G): inactive | Potency (Tov112D): inactive

Cc1cc(F)ccc1[C@H]1C[C@@H](N2CCN3C(=O)CC[C@H]3C2)CCN1C(=O)N(C)[C@H](C)c1cc(C(F)(F)F)cc(C(F)(F)F)c1
Potency (C33A): inactive | Potency (CAOV3): inactive | Potency (CASKI): inactive | Potency (Es-2): inactive | Potency (HeLa): inactive | Potency (JEG-3): inactive | Potency (OV90): inactive | Potency (PA-1): inactive | Potency (Tov-21-G): inactive | Potency (Tov112D): inactive

CC(O)C(C)n1ncn(-c2ccc(N3CCN(c4ccc(OCC5COC(Cn6cncn6)(c6ccc(Cl)cc6Cl)O5)cc4)CC3)cc2)c1=O (stereo not given)
Potency (C33A): inactive | Potency (CAOV3): inactive | Potency (CASKI): inactive | Potency (Es-2): inactive | Potency (HeLa): inactive | Potency (Hek293T): inactive | Potency (PA-1): inactive | Potency (SKOV3): inactive | Potency (Tov-21-G): inactive | Potency (Tov112D): inactive

CC(=O)OC1C(OC(=O)c2ccccc2)C2C(=C(C)CCC2(C)C)C23CCC(C)(C2)C(=O)CC13 (stereo not given)
Potency (C33A): inactive | Potency (CAOV3): inactive | Potency (CASKI): inactive | Potency (Es-2): inactive | Potency (HeLa): inactive | Potency (JEG-3): inactive | Potency (PA-1): inactive | Potency (Tov-21-G): inactive | Potency (Tov112D): inactive

CCC(C(C)O)n1ncn(-c2ccc(N3CCN(c4ccc(OCC5COC(Cn6cncn6)(c6ccc(F)cc6F)C5)cc4)CC3)cc2)c1=O (stereo not given)
Potency (C33A): inactive | Potency (CAOV3): inactive | Potency (CASKI): inactive | Potency (Es-2): inactive | Potency (HeLa): inactive | Potency (JEG-3): inactive | Potency (OV90): inactive | Potency (PA-1): inactive | Potency (SKOV3): inactive | Potency (Tov-21-G): inactive | Potency (Tov112D): inactive

Fc1ccc(N2CCCCC2)c(NC(=S)c2ccncc2)c1
Potency (C33A): inactive | Potency (CAOV3): inactive | Potency (CASKI): inactive | Potency (Es-2): inactive | Potency (HeLa): inactive | Potency (JEG-3): inactive | Potency (OV90): inactive | Potency (PA-1): inactive | Potency (SKOV3): inactive | Potency (Tov-21-G): inactive | Potency (Tov112D): inactive

Clc1ncoc1-c1c[nH]c2ccccc12
Potency (C33A): inactive | Potency (CAOV3): inactive | Potency (CASKI): inactive | Potency (Es-2): inactive | Potency (Hek293T): inactive | Potency (JEG-3): inactive | Potency (OV90): inactive | Potency (PA-1): inactive | Potency (SKOV3): inactive | Potency (Tov-21-G): inactive | Potency (Tov112D): inactive

Cn1ncc(Cl)c1-c1cc(C(=O)N[C@H](CN)Cc2ccc(F)c(F)c2)oc1Cl
Potency (C33A): 2.24 µM (active) | Potency (CAOV3): inactive | Potency (CASKI): 3.98 µM (active) | Potency (Es-2): inactive | Potency (HeLa): inactive | Potency (JEG-3): inactive | Potency (OV90): 14.1 µM (active) | Potency (SKOV3): 4.47 µM (active) | Potency (Tov-21-G): 708 nM (active)

O=c1cc(NCCCN[C@@H]2CCOc3c(Br)cc(Br)cc32)[nH]c2ccsc12
Potency (C33A): inactive | Potency (CAOV3): inactive | Potency (CASKI): inactive | Potency (Es-2): inactive | Potency (HeLa): inactive | Potency (JEG-3): inactive | Potency (OV90): inactive | Potency (PA-1): inactive | Potency (SKOV3): inactive | Potency (Tov-21-G): inactive | Potency (Tov112D): inactive

CCCc1cc2c(N3CCN(C4=NCC(C)(C)S4)CC3)ncnc2s1
Potency (C33A): inactive | Potency (CAOV3): inactive | Potency (CASKI): inactive | Potency (Es-2): inactive | Potency (HeLa): inactive | Potency (JEG-3): inactive | Potency (PA-1): inactive | Potency (SKOV3): 25.1 µM (active) | Potency (Tov-21-G): inactive | Potency (Tov112D): inactive

CCn1c(=O)c(-c2ccc(Cl)cc2Cl)cc2cnc(Nc3ccc(N4CCNCC4)c(F)c3)nc21
Potency (C33A): inactive | Potency (CAOV3): inactive | Potency (CASKI): inactive | Potency (Es-2): inactive | Potency (Hek293T): inactive | Potency (JEG-3): inactive | Potency (OV90): inactive | Potency (PA-1): inactive | Potency (Tov112D): inactive

Cc1cc(C(=O)Nc2cc(Nc3ccc4c(/C=C/c5ccccn5)n[nH]c4c3)ccc2F)n(C)n1
Potency (C33A): inactive | Potency (CAOV3): inactive | Potency (CASKI): inactive | Potency (Es-2): inactive | Potency (HeLa): inactive | Potency (JEG-3): inactive | Potency (OV90): inactive | Potency (Tov-21-G): inactive | Potency (Tov112D): inactive

COc1ccc2[nH]c(=O)c3c(c2c1)OC(C)(C)C=C3
Potency (C33A): inactive | Potency (CAOV3): inactive | Potency (CASKI): inactive | Potency (Es-2): inactive | Potency (HeLa): inactive | Potency (JEG-3): inactive | Potency (OV90): inactive | Potency (PA-1): inactive | Potency (SKOV3): inactive | Potency (Tov-21-G): inactive | Potency (Tov112D): inactive

COc1ccc2nc3n[nH]c(C)c3c(NCCOCCO)c2c1
Potency (C33A): inactive | Potency (CAOV3): inactive | Potency (CASKI): inactive | Potency (Es-2): inactive | Potency (Hek293T): inactive | Potency (JEG-3): inactive | Potency (OV90): inactive | Potency (Tov-21-G): inactive | Potency (Tov112D): inactive

C[C@@H]1O[C@@H](O[C@H]2[C@@H](OC(=O)[C@]34CCC(C)(C)CC3C3=CCC5[C@@]6(C)C[C@H](O)[C@H](O[C@@H]7O[C@H](CO)[C@@H](O)[C@H](O)[C@H]7O[C@@H]7OC[C@@H](O)[C@H](O)[C@H]7O)[C@@](C)(C(=O)O)C6CC[C@@]5(C)[C@]3(C)CC4)OC[C@H](O)[C@@H]2O)[C@H](O)[C@H](O)[C@H]1O[C@@H]1OC[C@@H](O)[C@H](O)[C@H]1O (stereo not given in full)
activity change, negative = cytotoxicity (C33A): -27.4% [at 6.55 µM] | activity change, negative = cytotoxicity (CAOV3): 2.23% [at 6.55 µM] | activity change, negative = cytotoxicity (CASKI): -11.2% [at 6.55 µM] | activity change, negative = cytotoxicity (Es-2): 4.6% [at 6.55 µM] | activity change, negative = cytotoxicity (HeLa): -12.9% [at 6.55 µM] | activity change, negative = cytotoxicity (Hek293T): -3.38% [at 6.55 µM] | activity change, negative = cytotoxicity (PA-1): -26.7% [at 6.55 µM] | activity change, negative = cytotoxicity (SKOV3): -18.3% [at 6.55 µM] | activity change, negative = cytotoxicity (Tov-21-G): 0.0725% [at 6.55 µM] | activity change, negative = cytotoxicity (Tov112D): -12.7% [at 6.55 µM]
